In PubChem BioAssay AID588511 (Johns Hopkins Ion Channel Center, 2011):
About 3,600 (1.2%) of roughly 310,000 compounds were called active. This is one part of a sample in which actives are shown more often than they occur.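 Rule for the calls: active = ratio plate-corrected score three or more library SD toward inhibition, starting fluorescence score within five deviations; inactive = the rest.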

molecular target: Anoctamin-1 (Mus musculus) (UniProt Q8BHY3); assay: blockers of mouse ANO1 Ca-activated Cl channel – cell-based, HTS, primary screen (AID 588511); details: HEK293 TMEM16A/YFP iodide influx fluorescence, ionomycin; at 10 µM;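 for normalized B-score (activity score, 25-100; higher = stronger inhibition): score derived from kinetic fluorescence span divided by baseline fluorescence per well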
Sequence (Q8BHY3 whole entry, looked up): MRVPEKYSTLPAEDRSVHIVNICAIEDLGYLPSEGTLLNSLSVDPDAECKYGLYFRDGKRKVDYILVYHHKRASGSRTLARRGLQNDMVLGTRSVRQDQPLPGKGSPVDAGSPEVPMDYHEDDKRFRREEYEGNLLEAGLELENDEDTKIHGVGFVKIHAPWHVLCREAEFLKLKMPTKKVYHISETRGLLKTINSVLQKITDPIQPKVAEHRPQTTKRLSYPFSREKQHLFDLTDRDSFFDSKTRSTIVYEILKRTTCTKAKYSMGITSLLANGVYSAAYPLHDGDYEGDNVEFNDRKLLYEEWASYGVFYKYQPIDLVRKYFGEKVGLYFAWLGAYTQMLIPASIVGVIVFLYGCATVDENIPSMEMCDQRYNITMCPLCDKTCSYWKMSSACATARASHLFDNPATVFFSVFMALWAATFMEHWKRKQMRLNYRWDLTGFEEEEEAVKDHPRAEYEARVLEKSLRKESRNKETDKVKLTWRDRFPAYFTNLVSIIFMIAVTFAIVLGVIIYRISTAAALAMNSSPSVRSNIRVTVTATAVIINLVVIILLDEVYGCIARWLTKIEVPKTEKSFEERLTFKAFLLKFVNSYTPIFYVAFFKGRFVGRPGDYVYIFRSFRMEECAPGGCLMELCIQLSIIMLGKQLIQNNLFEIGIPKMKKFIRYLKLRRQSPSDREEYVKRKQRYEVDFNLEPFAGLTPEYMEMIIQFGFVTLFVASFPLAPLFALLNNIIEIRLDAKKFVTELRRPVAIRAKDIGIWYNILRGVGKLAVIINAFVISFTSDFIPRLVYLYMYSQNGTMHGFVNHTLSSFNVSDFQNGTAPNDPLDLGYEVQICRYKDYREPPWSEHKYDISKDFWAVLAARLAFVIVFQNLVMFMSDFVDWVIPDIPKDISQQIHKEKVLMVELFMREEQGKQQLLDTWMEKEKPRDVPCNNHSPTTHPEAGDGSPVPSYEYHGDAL

| SMILES | normalized B-score (activity score, 25-100; higher = stronger inhibition) |
| --- | --- |
| COc1ccc([C@H]2[C@H](C(C)=O)N3N=Cc4ccccc4C3C23C(=O)OC(C)(C)OC3=O)cc1 (some centres undefined) | inactive |
| O=C(NNS(=O)(=O)c1ccccc1C(F)(F)F)c1cc2ncc(C(F)(F)F)cc2s1 | inactive |
| CC1=NN(c2cccc(Cl)c2)C(=O)C12CC(C)=C(C)CS2 (centres undefined) | 100 (active) |
| O=C(c1cc(COc2ccc(F)c(F)c2)on1)N1CCOCC1 | inactive |
| Cc1c(C)c2c(OCC(=O)NCCCO)cc3c(c2oc1=O)CCC(C)(C)O3 | inactive |
| CS(=O)(=O)N(CC(=O)N1CCN(c2ccc(F)cc2)CC1)C1CCCCC1 | inactive |
| CC1(C)CCc2nc(SCc3ccccc3)c(C#N)cc2C1 | inactive |
| Cc1ccsc1C(=O)N[C@@H](C)c1nnc2ccccn12 | inactive |
| CC(=N\NC(=O)c1cc(Br)ccc1O)/C(=N/O)C(=O)Nc1ccccc1 | 25 (active) |
| CCc1c(C)nc(SCC(=O)NC2CCCC2)[nH]c1=O | inactive |
| CSc1nnc2c(n1)OC(c1ccsc1)N(C(C)=O)c1ccccc1-2 (centres undefined) | 100 (active) |
| COC(C(=O)Nc1ccc(C(C)=O)cc1)c1ccccc1 (centres undefined) | inactive |
| O=C(Nc1cccc2ccccc12)N1CCN(Cc2ccc3c(c2)OCO3)CC1 | inactive |
| COCCCNC(=O)C1CCN(c2ccc(N3CCOCC3)nn2)CC1 | inactive |
| CCOC(=O)c1cccc(NC(=O)CCOc2ccccc2)c1 | inactive |
| Cc1ccc(-c2noc(CSc3nnnn3-c3ccccc3)n2)cc1 | 100 (active) |
| O=C(Nc1ccc(C(=O)NCc2ccccc2Cl)cc1)C1=CSCCO1 | inactive |
| S=C(NCc1ccc(Cl)cc1)NC12CC3CC(CC(C3)C1)C2 | 100 (active) |
| O=C(NNC(=S)NCc1ccco1)C(c1ccccc1)c1ccccc1 | inactive |
| Cc1cc(C)cc(NC(=O)Cn2cnc3c(nnn3Cc3ccc(F)cc3)c2=O)c1 | inactive |
| Cc1cc(=O)oc2c1c(C)nn2-c1ccc(Cl)cc1 | inactive |
| CCCn1c(C(C)Nc2nc(-c3ccc(C)cc3)cs2)nc2cc(Cl)c(N3CCCCC3)cc21 (centres undefined) | inactive |
| CCOC(=O)C1=C(c2ccc(OC)cc2)C(=O)c2ccccc2C1=O | inactive |
| S=C(Nc1ccc(Br)cc1)NC1CCN(Cc2ccccc2)CC1 | 25 (active) |

| SMILES | normalized B-score (activity score, 25-100; higher = stronger inhibition) |
| --- | --- |
| COc1ccc(C(=O)CCC(=O)Nc2ccc(Cl)cc2)cc1 | inactive |
| O=C(CSCc1ccc(Cl)cc1)N1CCN(Cc2ccc3c(c2)OCO3)CC1 | 100 (active) |
| Cc1oc2nc(SCC(=O)Nc3ccc(S(N)(=O)=O)cc3)nc(NC(=O)c3ccccc3)c2c1C | inactive |
| NC(=O)c1ccc(Nc2ccc3c(c2)CCC3)c([N+](=O)[O-])c1 | inactive |
| CC(=O)Nc1ccc(NC(=O)CSc2nnnn2-c2ccccc2F)cc1 | inactive |
| COc1ccc(OC)c(NC(=O)CN(C)CCOc2ccc(Br)cc2)c1 | inactive |
| FC(F)(F)c1cccc(NC(=S)Nc2cccc(Cl)c2)c1 | 100 (active) |
| CCN(CC)C(=O)Oc1ccc(OC(=O)N(CC)CC)cc1 | inactive |
| O=C(OCC1O[C@@H](OC(=O)c2cc(O)c(O)c(O)c2)[C@@H](OC(=O)c2cc(O)c(O)c(O)c2)[C@@H](OC(=O)c2cc(O)c(O)c(O)c2)[C@@H]1OC(=O)c1cc(O)c(O)c(O)c1)c1cc(O)c(O)c(O)c1 (some centres undefined) | inactive |
| CS(=O)(=O)c1sc(C(=O)NC(=S)Nc2ccc(OC(F)(F)F)cc2)c2c1C=CCC2 | inactive |
| COc1ccc(C(=O)COC(=O)CNC(=O)c2cccs2)cc1Br | inactive |
| CCOC(=O)c1ccc(-n2c(CCC(=O)O)ccc2-c2ccccc2)cc1 | inactive |
| Cc1cc(C(F)F)n2nc(C(=O)Nc3ccc(S(=O)(=O)NC45CC6CC(CC(C6)C4)C5)cc3)nc2n1 | inactive |
| Cn1cc(C(=O)c2ccc(Cl)cc2Cl)cc1C(=O)NN | inactive |
| COC(=O)CNS(=O)(=O)c1ccc(OC)cc1 | inactive |
| O=C(CSc1nnc2c(n1)[nH]c1ccccc12)NC1CCCCC1 | inactive |
| Cc1ccc(CSc2nc(-c3ccccc3)c(C#N)c(=O)[nH]2)cc1 | 100 (active) |
| CCCCNC(=O)CSc1nc2n[nH]c(C)c2c(=N)n1-c1cccc(Cl)c1C | 25 (active) |
| COc1cccc(OC)c1C(=O)N1CCN(Cc2cccnc2)CC1 | inactive |
| CC(C)CC(CCc1ccccc1)OS(N)(=O)=O (centres undefined) | inactive |
| CCC(C)c1ccccc1NC(=O)CN(C)CC(=O)Nc1ccccc1SC (centres undefined) | inactive |
| Cc1cc(C=O)c(C)n1-c1ccc(NC2CCCCC2)c([N+](=O)[O-])c1 | 100 (active) |
| CCc1c(C)sc(NC(=O)c2cccs2)c1C(N)=O | inactive |
| Cc1ccccc1CSc1nnc(CCCCCNC(=O)OC(C)(C)C)o1 | 100 (active) |

| SMILES | normalized B-score (activity score, 25-100; higher = stronger inhibition) |
| --- | --- |
| Cc1cc(N=Nc2ccc3ccccc3c2)ccc1O | inactive |
| Cc1nc2c(C(=O)NCc3ccc4c(c3)OCO4)c[nH]n2c(=O)c1Cc1ccccc1F | 100 (active) |
| O=C(CCN1C(=O)c2ccccc2C1=O)C1=NN[C@@H]2C(=O)N(c3ccc(F)cc3)C(=O)[C@H]12 | inactive |
| COC(=O)c1cc(NC(=O)c2cc(C(C)(C)C)nn2Cc2cccc(C)c2)ccc1N1CCOCC1 | inactive |
| c1ccc(Cc2cc[n+](Cc3ccccc3)cc2)cc1 | inactive |
| Cc1cc(NC(=O)[C@H](C)NC(=O)c2ccco2)ccc1Br | inactive |
| COc1ccc(Nc2nc(N)nc(CSC(=S)N3CCC(C)CC3)n2)cc1 | inactive |
| C=CCC1(CC=C)CCCN1C(=O)c1cc(COc2ccc(-n3cncn3)cc2)on1 | 100 (active) |
| CCOC(=O)c1cc2cc(-c3c(C(=O)OCC)oc4cc(O)cc(O)c4c3=O)ccc2o1 | 100 (active) |
| O=C(/C=C/c1ccc(F)cc1)Nc1cccc(S(=O)(=O)Nc2cccc(C(F)(F)F)c2)c1 | inactive |
| COc1ccc(S(=O)(=O)N(CCCN2CCCC2=O)Cc2cc3c(C)ccc(C)c3[nH]c2=O)cc1 | inactive |
| Cc1ccc(CNS(=O)(=O)CCNC(=O)c2ccccc2)cc1 | inactive |
| CCn1cc(CN2CCC(C(=O)Nc3cccc(-c4cccc(Cl)c4)c3)CC2)cn1 | inactive |
| CCOCCCNC(=O)c1cn(CC(C)C)c(=O)c2c1c1ccccc1n2C | inactive |
| S=c1[nH]nc(NCCc2ccccc2)s1 | inactive |
| CCOC(=O)N1CC=C2C(C#N)=C(N)C(C#N)(C#N)[C@H](c3cccs3)[C@H]2C1 | 25 (active) |
| CC1=NN(c2ccccc2)C(=O)C1C(=O)c1ccc([N+](=O)[O-])cc1 (centres undefined) | inactive |
| CCCc1cc(=S)n2c([nH]c3ccccc32)c1C#N | 25 (active) |
| CC(Sc1nnc(Cc2ccc([N+](=O)[O-])cc2)o1)C(N)=O (centres undefined) | inactive |
| COc1cccc(-n2c(=O)c3c(C)c(C(=O)N(C)C)sc3n(CC(=O)NCCc3ccc(OC)c(OC)c3)c2=O)c1 | inactive |
| O=C(CCc1ccccc1)Nc1ncc([N+](=O)[O-])s1 | inactive |
| CCn1c(SCc2ccccc2)nc2c(c1=O)SCC2 | inactive |
| Cc1nn(-c2ccc([N+](=O)[O-])cc2)c(N)c1-c1ccccc1 | inactive |
| Cc1ccc(-c2csc(-c3cc(C)on3)n2)cc1 | inactive |

| SMILES | normalized B-score (activity score, 25-100; higher = stronger inhibition) |
| --- | --- |
| CSc1cccc(NC(=S)N(Cc2ccccc2)Cc2ccccn2)c1 | inactive |
| O=C(C1CCCO1)N1CCN(S(=O)(=O)c2ccc(Br)cc2)CC1 (centres undefined) | inactive |
| CN(Cc1cccnc1)C(=O)c1cc(COc2ccc3ncccc3c2)on1 | 100 (active) |
| N=c1oc2ccccc2cc1C(=O)NCc1ccccc1 | inactive |
| O=C(C1CCN(Cc2ccc(Cl)cc2)CC1)N1CCN(Cc2ccc3c(c2)OCO3)CC1 | inactive |
| O=C(NCCCn1ccnc1)C1CCCN(S(=O)(=O)c2cc(Cl)ccc2Cl)C1 (centres undefined) | inactive |
| O=C(CSC(=S)N1CCCCC1)c1c(F)cccc1F | inactive |
| CCc1ccc(-c2nc(SCC(=O)NC3CCCC3)n[nH]2)cc1 | 25 (active) |
| CCOc1ccc(NC(=O)c2ccccc2NS(C)(=O)=O)cc1 | inactive |
| Cc1ccccc1NC(=O)Nc1ccccc1N1CCCCC1 | inactive |
| COc1ccnc(Oc2ccccc2)c1-c1ncn[nH]1 | inactive |
| CCOC(=O)N1CCN(C(=O)c2ccc(S(=O)(=O)Nc3cccc(C(F)(F)F)c3)cc2)CC1 | inactive |
| S=C(NCc1cccs1)Nc1ccc(Cl)cc1 | 25 (active) |
| CS(=O)(=O)c1ccccc1C(=O)Nc1ccc2sccc2c1 | inactive |
| CC1(N2CCOCC2)CC2(O)C(=[N+]1[O-])CCc1nonc12 (centres undefined) | inactive |
| CC(=O)Nc1cccc(OCC(=O)/C=C2\N(C)c3ccccc3C2(C)C)c1 | 100 (active) |
| O=C(N/N=C/c1cccc(OCc2ccccc2)c1)c1ccc(Br)o1 | inactive |
| COc1ccccc1CNS(=O)(=O)c1ccc2c(c1)NC(=O)CS2 | inactive |
| CC(C)NS(=O)(=O)c1ccc(NC(=O)C2CCCCC2)cc1 | inactive |
| CN1CCC(=O)N([C@H](CO)Cc2ccccc2)CC1 | inactive |
| Cc1cc(C)cc(NS(=O)(=O)c2ccc(F)cc2)c1 | inactive |
| Oc1ccccc1N1CCN(c2ncnc3sc(-c4ccccc4)cc23)CC1 | inactive |
| Cc1ccc(Nc2cc(=O)n(C3CCCCC3)c(=O)[nH]2)cc1C | inactive |
| S=C(Nc1ccc(Br)cc1Cl)NC1CCN(Cc2ccccc2)CC1 | inactive |

| SMILES | normalized B-score (activity score, 25-100; higher = stronger inhibition) |
| --- | --- |
| CC(=O)N(c1ccc2oc(=O)sc2c1)S(=O)(=O)c1ccc(C)cc1 | inactive |
| OCC[C@H]1C[C@@H](O)[C@H](O)[C@]2(OCCCc3ccccc32)O1 | inactive |
| O=c1c(-c2cccc(Cl)c2)c[nH]n1-c1ccccc1 | inactive |
| O=C(N/N=C1\CCSC1)c1cc(Cl)ccc1O | inactive |
| Cc1cccc(-c2nc(CS(=O)CC(=O)NC(C)CCc3ccccc3)c(C)o2)c1 (centres undefined) | inactive |
| N#Cc1c(-c2ccccc2)nc(SCc2cccc(C(F)(F)F)c2)[nH]c1=O | 100 (active) |
| S=C(NCCCc1ccccc1)Nc1ccc(Br)cc1 | 100 (active) |
| Cc1ccc(CNC(=O)C2CCCN2S(=O)(=O)c2ccc3c(c2)C(C)(C)C(=O)N3C)cc1 (centres undefined) | inactive |
| CCOC(=O)N1CCC(=NNC(N)=O)CC1 | inactive |
| O=C(CC1SCCNC1=O)Nc1ccc(Cl)c(Cl)c1 (centres undefined) | inactive |
| COc1ccc(C(=O)N2CCCCC2C(=O)Nc2ccc(-n3nc(C)cc3C)cc2)o1 (centres undefined) | inactive |
| Cc1noc(C)c1COC(=O)COc1ccc(-c2ccccc2)cc1 | inactive |
| O=C(CSc1nnc(-c2cccs2)n1Cc1ccccc1)N1CCc2ccccc2C1 | inactive |
| CN(C)CCCN1C(=O)CSC1c1ccc([N+](=O)[O-])cc1 (centres undefined) | inactive |
| COC(=O)c1ccccc1NC(=S)NC(=O)c1ccccc1F | inactive |
| Cc1csc(=NC(=O)c2ccccc2)n1CCO | inactive |
| CC1Cc2ccccc2N1S(=O)(=O)c1ccc(Cl)nc1 (centres undefined) | inactive |
| Cc1cccc(N)c1SC1CCCCC1O (centres undefined) | inactive |
| Cn1c(=O)cc(OCCCC(=O)N2CCN(Cc3ccc4c(c3)OCO4)CC2)c2ccccc21 | inactive |
| O=S(=O)(ON(c1ccccc1)S(=O)(=O)c1ccccc1)c1ccccc1 | inactive |
| O=[N+]([O-])c1cc(Cl)cc(/C=N/NC(=S)Nc2cc(S(=O)(=O)N3CCOCC3)ccc2Cl)c1O | 100 (active) |
| COC(=O)C1=C(C)NC(=O)CC1c1ccccc1OC (centres undefined) | inactive |
| CCn1nccc1C(=O)Nc1ccc(S(=O)(=O)NC23CC4CC(CC(C4)C2)C3)cc1 | 25 (active) |
